In PubChem BioAssay (NCI):
Compounds without any hit were thinned out: in the full panel of roughly 83,000, 20% have a hit.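 48-hour exposure, single concentration, 96-well plates; percent growth endpoint where 0 means no net growth. Active: below 10.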 Activity calls are given as the source filed them.

Experiments:
Assay in all cases: NCI-60 one-dose screen, 48 h (100 = growth as untreated, 0 = no growth, -100 = all killed)
Settings in all cases: 10 µM unless noted
NCI-H23 lung = tested on: NCI-H23 lung
NCI-H226 lung = tested on: NCI-H226 lung
NCI-H322M lung = tested on: NCI-H322M lung
HOP-62 NSCLC = tested on: HOP-62 NSCLC
NCI-H460 lung = tested on: NCI-H460 lung
HOP-92 NSCLC = tested on: HOP-92 NSCLC
NCI-H522 lung = tested on: NCI-H522 lung
A549/ATCC NSCLC = tested on: A549/ATCC NSCLC
786-0 renal = tested on: 786-0 renal
COLO 205 colon = tested on: COLO 205 colon
DU-145 prostate = tested on: DU-145 prostate
K-562 leukemia = tested on: K-562 leukemia
MALME-3M melanoma = tested on: MALME-3M melanoma
MDA-MB-231 breast = tested on: MDA-MB-231 breast
RXF 393 renal = tested on: RXF 393 renal
SF-268 CNS = tested on: SF-268 CNS
SF-295 CNS = tested on: SF-295 CNS
SF-539 CNS = tested on: SF-539 CNS
UACC-257 melanoma = tested on: UACC-257 melanoma
M14 melanoma = tested on: M14 melanoma

Measured: growth

O=C1/C(=C/c2cn(-c3ccccc3)nc2-c2ccccc2)SC(=S)N1CCc1ccccc1
inactive: NCI-H23 lung 102% | NCI-H226 lung 99.4% | NCI-H322M lung 113% | HOP-62 NSCLC 94% | NCI-H460 lung 102% | HOP-92 NSCLC 122% | NCI-H522 lung 93.5% | A549/ATCC NSCLC 111% | 786-0 renal 106% | COLO 205 colon 116% | DU-145 prostate 110% | K-562 leukemia 108% | MALME-3M melanoma 104% | MDA-MB-231 breast 106% | RXF 393 renal 111% | SF-268 CNS 95.5% | SF-295 CNS 103% | SF-539 CNS 106% | UACC-257 melanoma 113% | M14 melanoma 102%

CC1=C[C@H]2c3c(c(O)c(O)c4oc5c(C)cccc5c(=O)c34)[C@H](c3cc(O)c(O)c4oc5c(C)cccc5c(=O)c34)[C@H]2C(C)(C)C1
active: NCI-H23 lung -15.2% | NCI-H226 lung 0.242% | HOP-62 NSCLC 9.87% | NCI-H460 lung -44.3% | NCI-H522 lung 3.27% | 786-0 renal -3.44% | K-562 leukemia 2.97% | SF-268 CNS -1.07% | SF-295 CNS -32.4% | SF-539 CNS -18.5%
inactive: NCI-H322M lung 21.5% | HOP-92 NSCLC 20.9% | A549/ATCC NSCLC 11.9% | COLO 205 colon 16.3% | DU-145 prostate 23.9% | MALME-3M melanoma 18.9% | MDA-MB-231 breast 23.7% | RXF 393 renal 21.5% | UACC-257 melanoma 23.4% | M14 melanoma 13.7%

CCN(CC)c1ccc(/C=N\NC(=O)/C=C/C=C/c2ccc3c(c2)OCO3)c(O)c1
inactive: NCI-H23 lung 49.7% | NCI-H226 lung 49.5% | NCI-H322M lung 31.2% | HOP-62 NSCLC 28.5% | NCI-H460 lung 19.8% | HOP-92 NSCLC 48.4% | NCI-H522 lung 12.5% | A549/ATCC NSCLC 53.3% | 786-0 renal 47.2% | COLO 205 colon 39.9% | DU-145 prostate 53.2% | K-562 leukemia 17.6% | MALME-3M melanoma 56.5% | MDA-MB-231 breast 43.2% | RXF 393 renal 72.6% | SF-268 CNS 33.7% | SF-295 CNS 41.7% | SF-539 CNS 22.7% | UACC-257 melanoma 24.2% | M14 melanoma 36.4%

FC(F)(F)c1ccc(-c2cn3nc(-c4c[nH]c5ccc(Br)cc45)sc3n2)cc1
inactive: NCI-H23 lung 85.8% | NCI-H226 lung 79.1% | NCI-H322M lung 85.5% | HOP-62 NSCLC 99.4% | NCI-H460 lung 100% | HOP-92 NSCLC 88% | NCI-H522 lung 91.6% | A549/ATCC NSCLC 99% | 786-0 renal 106% | COLO 205 colon 91.8% | DU-145 prostate 107% | K-562 leukemia 97.9% | MALME-3M melanoma 90.4% | MDA-MB-231 breast 88% | RXF 393 renal 118% | SF-268 CNS 113% | SF-295 CNS 95.2% | SF-539 CNS 101% | UACC-257 melanoma 107% | M14 melanoma 101%

COc1ccc(-c2cc(NC(=O)Nc3ccc4ncsc4c3)no2)cc1
inactive: NCI-H23 lung 100% | NCI-H226 lung 101% | NCI-H322M lung 107% | HOP-62 NSCLC 111% | NCI-H460 lung 99.9% | HOP-92 NSCLC 105% | NCI-H522 lung 88.3% | A549/ATCC NSCLC 103% | 786-0 renal 99.1% | COLO 205 colon 125% | DU-145 prostate 108% | K-562 leukemia 101% | MALME-3M melanoma 112% | MDA-MB-231 breast 103% | RXF 393 renal 129% | SF-268 CNS 105% | SF-295 CNS 89.1% | SF-539 CNS 102% | UACC-257 melanoma 115% | M14 melanoma 106%

COc1cccc(/C=C2\SC(=Nc3ccc(NC(C)=O)cc3)NC2=O)c1OC
inactive: NCI-H23 lung 92.2% | NCI-H226 lung 103% | NCI-H322M lung 94.3% | HOP-62 NSCLC 92.3% | NCI-H460 lung 99.7% | HOP-92 NSCLC 55.3% | NCI-H522 lung 89.2% | A549/ATCC NSCLC 96% | 786-0 renal 67.9% | COLO 205 colon 111% | DU-145 prostate 85.1% | K-562 leukemia 101% | MALME-3M melanoma 107% | MDA-MB-231 breast 102% | RXF 393 renal 83.1% | SF-268 CNS 99% | SF-295 CNS 81.3% | SF-539 CNS 94.4% | UACC-257 melanoma 100% | M14 melanoma 98.1%

Cn1cc(-c2nonc2-c2cn(C)c3ccc(F)cc23)c2ccccc21
active: NCI-H226 lung 5.33% | NCI-H460 lung 7.52% | NCI-H522 lung -8.4% | COLO 205 colon 5.23% | K-562 leukemia 9.9% | RXF 393 renal -13.4% | SF-539 CNS -25.4%
inactive: NCI-H23 lung 23.2% | NCI-H322M lung 40.2% | HOP-62 NSCLC 33.1% | HOP-92 NSCLC 54.6% | A549/ATCC NSCLC 24.5% | 786-0 renal 34.3% | DU-145 prostate 13.6% | MALME-3M melanoma 54.1% | MDA-MB-231 breast 25.6% | SF-268 CNS 43.3% | SF-295 CNS 26% | UACC-257 melanoma 60.6% | M14 melanoma 18.6%

COc1cc(C2CC(=O)c3ccccc3N2)cc(OC)c1OC (stereo not given)
inactive: NCI-H23 lung 95.7% | NCI-H226 lung 82.6% | NCI-H322M lung 102% | HOP-62 NSCLC 97.6% | NCI-H460 lung 101% | HOP-92 NSCLC 92.2% | NCI-H522 lung 54% | A549/ATCC NSCLC 84.6% | 786-0 renal 102% | COLO 205 colon 113% | DU-145 prostate 117% | K-562 leukemia 97.6% | MALME-3M melanoma 93.7% | MDA-MB-231 breast 86.9% | RXF 393 renal 102% | SF-268 CNS 104% | SF-295 CNS 91.7% | SF-539 CNS 102% | UACC-257 melanoma 87.1% | M14 melanoma 103%

O=C(CN(C(=O)Cn1c(=O)n2nnnc2c2ccccc21)c1ccccc1C(F)(F)F)Nc1ccc(C(F)(F)F)cc1
inactive: NCI-H23 lung 103% | NCI-H226 lung 104% | NCI-H322M lung 107% | HOP-62 NSCLC 107% | NCI-H460 lung 105% | HOP-92 NSCLC 92.8% | NCI-H522 lung 98% | A549/ATCC NSCLC 104% | 786-0 renal 103% | COLO 205 colon 112% | DU-145 prostate 110% | K-562 leukemia 101% | MALME-3M melanoma 103% | MDA-MB-231 breast 104% | RXF 393 renal 116% | SF-268 CNS 103% | SF-295 CNS 104% | SF-539 CNS 101% | UACC-257 melanoma 115% | M14 melanoma 102%

O=S(=O)(Nc1ccc(OC(F)F)cc1)c1ccc(-c2cnc(C3CC3)o2)cc1
inactive: NCI-H23 lung 73.4% | NCI-H226 lung 74.1% | NCI-H322M lung 95.7% | HOP-62 NSCLC 66.6% | NCI-H460 lung 79.1% | HOP-92 NSCLC 59.3% | NCI-H522 lung 43% | A549/ATCC NSCLC 60.4% | 786-0 renal 84% | COLO 205 colon 97.2% | DU-145 prostate 90.5% | K-562 leukemia 19.8% | MALME-3M melanoma 76.5% | MDA-MB-231 breast 70.2% | RXF 393 renal 81.9% | SF-268 CNS 75.4% | SF-295 CNS 53.3% | SF-539 CNS 79.2% | UACC-257 melanoma 75% | M14 melanoma 50.9%

COc1ccc(/C=C/C(=O)c2ccc(O)c(CN3CCN(c4cc5c(cc4F)c(=O)c(C(=O)O)cn5C4CC4)CC3)c2)cc1
inactive: NCI-H23 lung 37.7% | NCI-H226 lung 52.2% | NCI-H322M lung 22.6% | HOP-62 NSCLC 19.5% | NCI-H460 lung 51.4% | HOP-92 NSCLC 10.1% | NCI-H522 lung 16.9% | A549/ATCC NSCLC 22.3% | 786-0 renal 27.8% | COLO 205 colon 102% | DU-145 prostate 27.8% | K-562 leukemia 20.3% | MALME-3M melanoma 30.4% | MDA-MB-231 breast 50.6% | RXF 393 renal 28.3% | SF-268 CNS 30.3% | SF-295 CNS 13.1% | SF-539 CNS 18.8% | UACC-257 melanoma 42% | M14 melanoma 30.9%

Nc1ccc(S(=O)(=O)O)c2ccc(N=Nc3ccc(N=Nc4ccc(S(=O)(=O)O)cc4)c4ccccc34)c(O)c12
inactive: NCI-H23 lung 98% | NCI-H226 lung 92.1% | NCI-H322M lung 94.7% | HOP-62 NSCLC 112% | NCI-H460 lung 101% | HOP-92 NSCLC 102% | NCI-H522 lung 89.4% | A549/ATCC NSCLC 99.8% | 786-0 renal 102% | COLO 205 colon 105% | DU-145 prostate 110% | K-562 leukemia 106% | MALME-3M melanoma 97.6% | MDA-MB-231 breast 94.7% | RXF 393 renal 109% | SF-268 CNS 101% | SF-295 CNS 114% | SF-539 CNS 123% | UACC-257 melanoma 109% | M14 melanoma 99.8%

COc1ccc(-c2nc3ccc(-c4nc5ccc(N6CCN(C)CC6)cc5[nH]4)cc3[nH]2)cc1OC
active: MALME-3M melanoma 0.551%
inactive: NCI-H23 lung 62.7% | NCI-H226 lung 54.6% | NCI-H322M lung 96.5% | HOP-62 NSCLC 76.9% | NCI-H460 lung 103% | HOP-92 NSCLC 89.8% | NCI-H522 lung 13.7% | A549/ATCC NSCLC 96.1% | 786-0 renal 79.1% | COLO 205 colon 25.5% | DU-145 prostate 77.6% | K-562 leukemia 40.5% | MDA-MB-231 breast 82.9% | RXF 393 renal 96.6% | SF-268 CNS 50.6% | SF-295 CNS 66.6% | SF-539 CNS 70.5% | UACC-257 melanoma 25.2% | M14 melanoma 18.3%

O=C1/C(=C(/c2ccccc2)N2CCOCC2)Cc2ccccc21
inactive: NCI-H23 lung 54.1% | NCI-H226 lung 58.8% | NCI-H322M lung 98.3% | HOP-62 NSCLC 81.8% | NCI-H460 lung 81% | A549/ATCC NSCLC 77.2% | K-562 leukemia 35.2% | RXF 393 renal 42% | SF-268 CNS 11.3% | SF-295 CNS 75.8% | UACC-257 melanoma 65.4%
active: HOP-92 NSCLC 8.98% | NCI-H522 lung -63.6% | 786-0 renal 7.77% | COLO 205 colon -48.4% | DU-145 prostate -42.4% | MALME-3M melanoma 9.61% | MDA-MB-231 breast 8.95% | SF-539 CNS -45.6% | M14 melanoma -34.7%
